From PubChem BioAssay AID488815 (Broad Institute, 2010)
Results with a measured potency or affinity are listed apart. Results filed as inconclusive are left out. Calls of active or inactive are those of the source. The rule behind the calls is not given here.

Target: CAAX prenyl protease 1 (Saccharomyces cerevisiae (strain ATCC 204508 / S288c)) (UniProt P47154)
Experiment: yeast CAAX protease Ste24 inhibition – biochemical, S. cerevisiae, plate reader, cherry-pick, dose response (AID 488815)
Settings: series mostly up to 10 µM

Chain of CAAX prenyl protease 1 (Saccharomyces cerevisiae (strain ATCC 204508 / S288c)) (P47154 whole entry, looked up): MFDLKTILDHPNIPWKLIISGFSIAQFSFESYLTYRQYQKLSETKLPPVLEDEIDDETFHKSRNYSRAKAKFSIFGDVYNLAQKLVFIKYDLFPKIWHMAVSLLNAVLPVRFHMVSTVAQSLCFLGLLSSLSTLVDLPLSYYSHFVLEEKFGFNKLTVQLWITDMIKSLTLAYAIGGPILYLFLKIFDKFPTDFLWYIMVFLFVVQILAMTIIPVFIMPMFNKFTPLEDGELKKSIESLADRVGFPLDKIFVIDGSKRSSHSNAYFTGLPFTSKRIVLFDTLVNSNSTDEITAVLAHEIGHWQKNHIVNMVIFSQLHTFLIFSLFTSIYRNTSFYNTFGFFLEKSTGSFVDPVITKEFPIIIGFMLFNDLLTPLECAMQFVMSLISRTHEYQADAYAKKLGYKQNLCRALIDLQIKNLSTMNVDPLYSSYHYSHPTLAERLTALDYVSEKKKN

outcome, inactive:
CCCCOC(=O)Nc1nc(C)c(C(=O)OCC)s1, CCOC(=O)c1ccc(NC(=O)N2CCN(Cc3ccccc3)CC2)cc1, CCOc1ccc(-c2c(C(=O)N/N=C/c3cccs3)nnn2-c2nonc2N)cc1, O=C(COc1ccccc1)Nc1cccc(-c2nc3cc4ccccc4cc3[nH]2)c1, COC(C[C@H](O)C[C@H](O)[C@@H](C)OCc1ccccc1)OC, c1ccc(Nc2cccc(Nc3ccccc3)n2)cc1, CCO[C@@H]1OC(C(=O)N2CCN(Cc3ccccc3)CC2)=C[C@H](c2ccccc2)[C@H]1CCCO, CC(=O)c1c(C)oc2ccc(NS(=O)(=O)c3ccc(C(=O)O)cc3)cc12, CCCCOc1ccc(Cc2c(COCC)[nH]c(=S)[nH]c2=O)cc1, O=c1c(-c2ccccc2)c(O)c2ccccc2n1-c1ccccc1, CCn1cc(/C=C(\NC(=O)c2ccccc2F)C(=O)N2CCOCC2)c2ccccc21, COc1ccc(CN2CCN(C(c3ccc(F)cc3)c3ccc(F)cc3)CC2)c(OC)c1OC, Cc1cccc2sc(N(CCN(C)C)C(=O)c3ccc4ccccc4c3)nc12, Cc1cc(NC(=O)c2oc3ccccc3c2C)ccc1-n1cnnn1, O=C(Nc1ccc(S(=O)(=O)Nc2ccccc2)cc1)C1COc2ccccc2O1 (configuration not stated), O=C1CCN(Cc2ccccc2)CCN1[C@H](CSc1ccccc1)Cc1ccccc1, CC(C)c1c(C(=O)N/N=C/c2cccc3ccccc23)nnn1-c1nonc1N
